Where “and” joins values, the source holds several entries; their conditions need not be identical. Identical values can stand only once. This is part of a sample that, as a whole, favours compounds with a hit. Of some 83,000 tested, about 20% had one in any assay.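 Single-dose data. Exposure time 48 hours. Values below 10 considered active.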 Values without a mark were called inactive. Calls of active or inactive are those of the source.
These compounds were tested on MDA-MB-231 breast (assay: NCI-60 one-dose screen, 48 h (100 = growth as untreated, 0 = no growth, -100 = all killed)). Conditions: 10 µM unless noted.

SMILES | growth
O=C(Nc1ccccc1C(=O)N/N=C(\c1ccccc1)c1ccccn1)c1ccccc1 | 22.5%
FC(F)(F)Sc1ccc(/C=C/c2cc(/C=C/c3ccc(SC(F)(F)F)cc3)n(-c3ccccc3)n2)cc1 | 89.5%
Cc1ccc(-c2nc3nc(-c4ccc(Cl)cc4)nc(N4CCCNCC4)c3o2)cc1 | -75.7% (active)
CN1CCN(c2ccc(/C=C/C(=O)c3ccc(O)cc3)cc2)CC1 | 94.8%
COc1ccc(/C(C)=C(\c2ccc(OCCN3CCOCC3)cc2)c2ccc(OC(=O)C3CCCCC3)cc2)cc1 | 111%
CS(=O)(=O)Nc1cc(-c2ccc3ncnc(Nc4ccc(F)c(Cl)c4)c3c2)cnc1Cl | 5.12% (active)
CCOc1ccc(C(=O)Cc2ccccc2)cc1 | 113% and 102%
CCCc1cc(C(N)=S)ccn1 | 115%
COc1ccc(-c2ccc(-c3ccc(C(=N)N)cn3)s2)cc1Cl | -77.9% (active)
Nc1nc(CSc2n[nH]c(N)n2)nc(Nc2ccccc2)n1 | 105%
COC(=O)c1nc(-c2ccccc2)oc1S(=O)(=O)N(C)CCO | 78.3%
Nc1nc(Cl)nc2c1ncn2C1OC(CO)C(O)C1O (stereo not given) | 71.1% and 90.7%
Cc1ccc(NC(=O)c2sc3nc(C)c(C(=O)c4ccccc4)cc3c2N)cc1 | 92%
O=Nc1ccc(NO)c2ccccc12 | 89% and 73.5%
N=C1/C(=C2\NC3C=CC=CC3S2)C(c2ccc(Cl)cc2)C2C(=O)N(c3ccccc3)C(=S)N12 (stereo not given) | 102%
COc1cccc(C2C(C#N)=C(N)Oc3cc(OCCCCCC[P+](c4ccccc4)(c4ccccc4)c4ccccc4)ccc32)c1 (stereo not given) | -54.1% (active)
C=C1CC[C@@H]2[C@](C)(COC(C)=O)[C@H](OC(C)=O)CC[C@@]2(C)[C@@H]1CC(Nc1ccc(S(=O)(=O)Nc2nccs2)cc1)C1=CCOC1=O (stereo not given in full) | 5.69% (active)
CCNC(=O)Oc1ccc(/C(=C(/C)Cc2ccc(OC)cc2)c2ccc(OCCN(CC)CC)cc2)cc1 | 45%
O=C1OCC2=C1C(c1cccc(C(F)(F)F)c1)c1cc3c(cc1N2CCO)CCC3 (stereo not given) | 28.4%
O=C(Nc1ccc2ccccc2c1)c1cc2ccccc2cc1O | 104%
CCOC(=O)c1nnn(Cc2cc(=O)oc3c2ccc2ccccc23)c1C | 98.7%
CCC(=O)Oc1cc(Cl)c(Cl)cc1Cl | 114%
COc1ccc(C(=O)c2ccc(OC)c(OC)c2OC)cc1 | 59.2% and 48.2%
Cn1cc(-c2nonc2-c2cn(C)c3ccc(Br)cc23)c2ccccc21 | 45.5%
CC(C)(C)c1cc(NC(=O)Nc2ccc(-c3cn4c(n3)sc3cc(OCCN5CCOCC5)ccc34)cc2)no1 | 43.3% and 35.6%
